Data published in the supplement of paper PMC6555819.

Key:
Experiment in all cases: PBM binding z-score (relative to random genomic background probes); higher = stronger binding; sequences stand for … in GC…GCGATTGACAGCGTAGAATGAAGG
[1] = tested on: FXR:RXRa (NR concentration 270 nM, RXRa partner concentration 90 nM)
Summary of the method: (§1)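 Custom Agilent 4×180K protein-binding microarrays carried double-stranded probes. Their 34-nt variable regions held direct-repeat seeds, single-nucleotide variants, half-site ablations and random human genomic background sequences. Arrays were incubated 1 h with ligand-free nuclear receptor dimers in PBS pH 7.4, 2% milk, 0.02% Triton X-100, 1 mM DTT, 0.2 mg/mL BSA and 0.4 mg/ml salmon testes DNA. Antibodies against each partner (one per run) detected binding, and scanned fluorescence was regression-normalized. Binding z-scores use random background probes as reference.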

[2] = tested on: LXRa:RXRa (NR concentration 270 nM, RXRa partner concentration 90 nM)
Summary of the method: as §1

[3] = tested on: LXRa homodimer (NR concentration 270 nM)
Summary of the method: as §1

[4] = tested on: LXRb:RXRa (NR concentration 270 nM, RXRa partner concentration 90 nM)
Summary of the method: as §1

[5] = tested on: LXRb homodimer (NR concentration 270 nM)
Summary of the method: as §1

[6] = tested on: PPARa:RXRa (NR concentration 270 nM, RXRa partner concentration 90 nM)
Summary of the method: as §1

[7] = tested on: PPARg:RXRa (NR concentration 180 nM, RXRa partner concentration 90 nM)
Summary of the method: as §1

[8] = tested on: PPARg:RXRa 270nM:90nM, anti-RXR (NR concentration 270 nM, RXRa partner concentration 90 nM)
Summary of the method: as §1

[9] = tested on: PPARg:RXRa 30nM:10nM, anti-RXR (NR concentration 30 nM, RXRa partner concentration 10 nM)
Summary of the method: as §1

[10] = tested on: PPARg:RXRa 90nM:30nM, anti-RXR (NR concentration 90 nM, RXRa partner concentration 30 nM)
Summary of the method: as §1

| Sequence | PBM binding z-score [1] | PBM binding z-score [2] | PBM binding z-score [3] | PBM binding z-score [4] | PBM binding z-score [5] | PBM binding z-score [6] | PBM binding z-score [7] | PBM binding z-score [8] | PBM binding z-score [9] | PBM binding z-score [10] |
| --- | --- | --- | --- | --- | --- | --- | --- | --- | --- | --- |
| AGTCAAAGTTCACTAGGTAACGTACGATTCAGCT | 5.6 | 5.41 | 3.55 | 3.27 | 0.963 | 4.79 | 7.47 | 6.6 | 3.88 | 5.98 |
| TCTTGTAGAACAAGCAGGTTAAGAAAGCCTGAGT | 0.0411 | -0.117 | -0.158 | -0.0832 | -0.582 | 0.777 | -0.27 | 1.19 | 2.58 | 1.82 |
| ATCGAAAGGTCGAAGGTGGGTATACCCACCCGAA | 4.08 | 3.18 | 0.0928 | 2.34 | 0.437 | 4.28 | 3.74 | 3.99 | 1.28 | 2.77 |
| CAGGCTAGGTCAGGGCCAGTATAGGAGGAACGTT | 1.56 | 0.779 | -0.274 | 0.278 | -0.895 | 2.06 | 1.39 | 1.07 | -0.194 | 0.297 |
| TCTTGTAGATCAATAGAGGTTAAGAATGTGCGCT | 0.658 | 2.14 | 0.456 | 1.44 | 0.239 | 1.91 | 0.259 | 1.56 | 2.73 | 1.97 |
| ATCTATAGGTAAAGATAGTTCAGTGAATGCAAAT | 0.466 | 5.29 | 0.591 | 1.55 | 0.423 | 0.82 | 1.09 | 0.484 | 0.425 | 0.604 |
| TCGTATAGGTAAAGGTGAAAGTCGAACGATATGA | 1.05 | 1.45 | 0.11 | 1.11 | -0.167 | 2.87 | 2.34 | 3.99 | 3.45 | 3.86 |
| TATCGGAGGACACGAAGGTCAGAGCTTTCCAGAG | 1.17 | 1.65 | 1.08 | 1.14 | -0.0992 | 1.88 | 0.951 | 1.18 | 0.288 | 0.613 |
| ATATGTAGGTTATCGTGTCATTCAGTTTGCGCAT | 0.97 | 1.3 | 0.641 | 1.5 | 0.855 | 3.55 | 5.76 | 5.11 | 2.48 | 4.38 |
| GTAACGAGGGCAAAGTTGATAGCATCTGTCGACG | 1.48 | 1.29 | -0.238 | 1.17 | 0.169 | 4.2 | 7.58 | 7.24 | 6.77 | 7.65 |
| CCTGCTACGTCATGGTCAGCTAATCTACAGTATG | -0.508 | -0.217 | -0.512 | -0.505 | -0.327 | -0.4 | 0.216 | -0.67 | -0.17 | -0.333 |
| CAGCCGAGGTCAGGGCCAGTATAGGAGGAACGTT | 6.57 | 3.98 | -0.152 | 3.28 | -0.519 | 5.6 | 5.04 | 4.49 | 1.2 | 3.28 |
| CGAACTAGGTCATCCAGGACGGTGAATACATTGA | 4.05 | 2.29 | 0.0785 | 1.64 | -0.427 | 4.85 | 7.27 | 6.3 | 3.61 | 5.41 |
| TCTTGTAGATCAAAGGTTAAGAGAGCCGAAGCCT | 1.58 | 1.77 | 0.0362 | 1.91 | -0.272 | 4.75 | 8.74 | 8.28 | 8.05 | 8.92 |
| TCTAGCAAGCCAGAGGGTCACTCAAGAGGTACGG | 0.763 | 0.684 | -0.557 | 1.04 | -1.21 | 2 | 0.737 | 1.3 | 1.51 | 1.28 |
| CCTAGTTGCTCAAGGTCACACACGCTATAGGTAC | 4.3 | 4.59 | 4.23 | 3.72 | 1.6 | 3.98 | 2.13 | 2.77 | 0.986 | 1.95 |
| AGAATGAGGTTACCAAAGATCAGGGACACGCTTG | 2.25 | 6.38 | -0.0151 | 3.01 | -0.234 | 3.38 | 2.84 | 2.9 | 0.908 | 2.29 |
| GGAACGAGGGCCAGTTGATAGCAGAGTTTGATGG | -0.532 | -0.8 | -0.645 | -1.21 | -0.96 | -0.53 | 0.258 | -0.67 | -0.491 | -0.758 |
| ACAGACCGGTGAGTGAAGGTAACTCAGCTGGACG | -0.151 | -0.178 | -0.654 | -0.711 | -0.849 | -0.708 | 0.147 | -0.715 | -0.631 | -1.01 |
| TCTCGGAGGACACGCAAGGTCAGAGCTCGACATC | 1.49 | 2.26 | 1.31 | 1.58 | -0.475 | 2.1 | 0.475 | 1.39 | 2.16 | 1.64 |
| TCGAGTAGGTTAGTCGGGGGATTCAGCCAACATA | 0.552 | 0.506 | -0.00348 | 2.06 | 6.46 | 1.13 | 0.0949 | 1.49 | 1.26 | 1.28 |
| CCGACTGGGGCATAAGGTTACGATAAGCCAGCCC | 0.452 | 0.99 | -0.328 | 0.815 | -1.42 | 2.41 | 2.58 | 3.55 | 1.47 | 3.22 |
| TCTATTAGTTGATTAGGGCAACCAAAACAGCGGA | 0.762 | 0.673 | 0.188 | 0.699 | 0.773 | 1.06 | 0.435 | 2.01 | 3.9 | 2.83 |
| CGAACTAGGTCATTGACAGGACAGTGTATAGTAA | 4.45 | 3.09 | 0.874 | 2.13 | 0.106 | 4.79 | 7.66 | 6.32 | 3.42 | 5.88 |
